The values that follow come from PubChem BioAssay (NCI).

The panel holds about 79,000 compounds, 15% with a hit somewhere; the sample as a whole holds those more often. The source made the active and inactive calls. Rule as the data show it: active = growth inhibition above about 70%; inactive = the rest.

A short description of the assay: NCI Yeast Anticancer Drug Screen. Data for the mec2-1 strain (AID 157). The note with it: S. cerevisiae mec2-1 strain, at 50.0 µM, active compounds read high. The gist of the method:
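Using mec2-1 yeast: add compound, measure growth, express inhibition versus vehicle-treated cultures.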
Turning to `C[CH2][Sn]([CH2]C)([O]P(=O)(C[Si](C)(C)C)c1ccccc1)[O]P(=O)(C[Si](C)(C)C)c1ccccc1` (configuration not stated), the growth inhibition was 8.7% (inactive).
The value for `CC(C)(C)NC(=O)Oc1ccc(Br)cc1Br` was 14.4% (inactive); that for `CC1(C)C=CC(=NO)C=C1` was 2.65% (inactive); that for `NC(=S)N/N=C/c1ccncc1` was -10.6% (inactive).
The value for `O=C1CCCC(C(Sc2ccccc2)(Sc2ccccc2)Sc2ccccc2)C1` (configuration not stated) was 5.1% (inactive).
The same measure for `O=C(OC1CCC2(CC1)N=NC1(CCC(OC(=O)c3ccccc3)CC1)S2)c1ccccc1` (configuration not stated): 18.3% (inactive).
As to `CSc1nc(=O)cc(N)n1C`, the growth inhibition is -1.55% (inactive).
In the case of `CSc1ccc(NC(=O)Nc2ccc(Cl)cc2C(=O)c2ccccc2)cc1`, the growth inhibition is 97.8% (active).
The same measure for `CC(=O)C1(N=Nc2ccc(S(N)(=O)=O)cc2)CCOC1=O` (configuration not stated): -11.3% (inactive).
The same measure for `CC(C)=CCc1c(C)cc2cc3c(c(O)c2c1O)C(O)=CC(=O)C3(CC=C(C)C)C/C=C(\C)CO` (configuration not stated): 37% (inactive).
The value for `CC(=O)Nc1cc2cc(NC(=O)C(Cl)(Cl)Cl)ccc2oc1=O` was -17.4% (inactive).
As to `Cc1ccc(F)c(N)c1`, the growth inhibition was -17.2% (inactive).
The value for `CCCCCCCCCCCCCCCCCCCCCCC` was -15.1% (inactive); that for `CC(C)C(=O)/C=C/c1ccc(Br)cc1` was -4.95% (inactive).
Consider `CN(C)CC1CCC/C(=C\c2ccccc2)C1=O` (configuration not stated), for which the growth inhibition was 41.8% (inactive).
The value for `CN(C)C(=O)c1ccc([N+](=O)[O-])cc1` was 6.4% (inactive).
For `O=C(N=Nc1c(O)[nH]c2ccccc12)C(=O)N=Nc1c(O)[nH]c2ccccc12`, the growth inhibition is 8.35% (inactive).
